Source: PubChem BioAssay (NCATS)
Results filed as inconclusive are left out. A number with no mark means an inactive call. Activity calls are given as the source filed them. Calls follow the shape of the dose curve; as a rule, active = well fitted inhibition curve with a large enough effect; inconclusive = small, poorly fitted or top-dose-only effect; inactive = flat fitted curve, though single readings scatter.

system: not listed separately; assay: qHTS profiling for inhibitors of Plasmodium falciparum proliferation (AID 504749); also: nearly all actives have a fitted effect of over 60% in size;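 as to activity, negative = inhibition: 0% = DMSO vehicle and full inhibition = artemisinin control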; conditions: P. falciparum in erythrocytes, SYBR Green DNA, 72 h; parasite line A
Outline: (§1)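 P. falciparum-infected erythrocytes (0.3% parasitemia, 2.5% hematocrit final) were exposed to compounds for 72 h at 37 C in 5% CO2, then lysed with SYBR Green buffer overnight at room temperature; parasite DNA fluorescence was normalized to artemisinin and DMSO controls.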
Potency is read from the fitted curve at half-maximal effect.

Compound	Potency
C[C@@H]1CN(CCCn2c3ccccc3c3ccccc32)C[C@H](C)N1	10 µM (active)
NC(=NCCCCCCN=C(N)/N=C(\N)Nc1ccc(Cl)cc1)/N=C(\N)Nc1ccc(Cl)cc1	3.16 µM (active)
O=C(N/N=C/c1ccccc1O)c1ccncc1	6.31 µM (active)
CCCCCCCCCCCCCCNCCO	10 µM (active)

same assay, conditions: P. falciparum in erythrocytes, SYBR Green DNA, 72 h; parasite line B

Compound	Potency
NC(=NCCCCCCN=C(N)/N=C(\N)Nc1ccc(Cl)cc1)/N=C(\N)Nc1ccc(Cl)cc1	3.98 µM (active)
CN(C)CC/C=C1\c2ccccc2Sc2ccc(Cl)cc21	8.91 µM (active)
O=C(N/N=C/c1ccccc1O)c1ccncc1	11.2 µM (active)

system: 3D7; assay: as above; conditions: P. falciparum in erythrocytes, SYBR Green DNA, 72 h; series mostly up to 28.7 µM; activity, negative = inhibition: at the top concentration
Outline: as §1

Compound	activity, negative = inhibition	Potency
CN1C2CCC1CC(OC(=O)c1c[nH]c3ccccc13)C2 (stereo unspecified)	5.03%	–
Cc1ncc(CSSCc2cnc(C)c(O)c2CO)c(CO)c1O	-10.3%	–
CC(C)COC(=O)OCN1C(=O)CN(CCN2CC(=O)N(COC(=O)OCC(C)C)C(=O)C2)CC1=O	-1.18%	–
CN1CCC[C@@H]1c1cccnc1	1.08%	–
Oc1c(Cl)cc(Cl)cc1Sc1cc(Cl)cc(Cl)c1O	2.61%	–
CCN(CCCc1ccccc1)CCCc1ccccc1	0.916% [at 12.8 µM]	–
CCN1CCN(c2cc3c(cc2F)c(=O)c(C(=O)O)cn3C2CC2)CC1	-25.6%	–
CNCCC=C1c2ccccc2CCc2ccccc21	-11.9%	–
Cc1ccnc(NS(=O)(=O)c2ccc(N)cc2)n1	3.55% [at 12.8 µM]	–
C[N+]1(CCCCC[N+]2(C)CCCC2)CCCC1	0.879%	–
COc1c2occc2c(OC)c2c(=O)cc(C)oc12	1.81% [at 12.8 µM]	–
CC(=O)N(O)CCCCCNC(=O)CCC(=O)N(O)CCCCCNC(=O)CCC(=O)N(O)CCCCCN	5.87% [at 12.8 µM]	–
CCCCCC=CCC=CCCCCCCCC(=O)OCC	-2.69%	–
NC(=NCCCCCCN=C(N)/N=C(\N)Nc1ccc(Cl)cc1)/N=C(\N)Nc1ccc(Cl)cc1	–	1.41 µM (active)
N[C@@H](Cc1cnc[nH]1)C(=O)O	5.1%	–
O=C1c2ccccc2C(=O)C1c1ccccc1	-12.8% [at 12.8 µM]	–
CN(C)CC/C=C1\c2ccccc2Sc2ccc(Cl)cc21	-25%	–
CC(=O)Oc1ccc(C(c2ccc(OC(C)=O)cc2)c2ccccn2)cc1	5.25%	–
NC(CO)(CO)CO	4.53%	–
C1CCc2nnnn2CC1	6.72%	–
COC1=CC(=O)C[C@@H](C)[C@]12Oc1c(Cl)c(OC)cc(OC)c1C2=O	-2.92%	–
CC1(C)CCC(NC(=O)[C@@H](N)CCC(=O)O)CC1	0.836%	–
CC(O)(P(=O)(O)O)P(=O)(O)O	-9.08%	–
c1ccc(CNCCNCc2ccccc2)cc1	-4.15%	–
